Measurements published in PubChem BioAssay (NCATS).
Inconclusive results are not listed. A call without a number means that no potency is given here. The source made the active and inactive calls. The call rests on the fitted dose curve; in most records, active means well fitted cell-killing curve with a large enough effect; inconclusive means small, poorly fitted or top-dose-only effect, or effect the other way; inactive means no such curve, though single readings can be large or run the other way.

Test: qHTS of pediatric cancer cell lines to identify multiple opportunities for drug repurposing: Confirmatory screen for Saos-2 cells (AID 1347127); further: nearly all actives have a fitted effect of over 60% in size
Conditions: Saos-2 osteosarcoma cell viability; series mostly up to 45.9 µM
Source text: Drug repurposing or repositioning has been offered as a strategy for drug development in oncology programs. This approach has special potential for childhood cancers and other rare or orphan diseases, where the expected return on new drug development has been a disincentive to pharmaceuticals.
In this project we exploit the poly-pharmacology of drugs to discover new indications via phenotypic screening of a panel of 19 well-characterized cell lines derived from solid tumors seen in children and adolescents. The goal is to identify approved drugs with previously unrecognized anticancer properties that has the potential to reveal new mechanisms and biological processes involved in carcinogenesis or drug resistance. We employed a titration-based paradigm (quantitative high-throughput screening or qHTS), where all compounds were tested at multiple concentrations for their effect on cell viability. Concentration-response curves (CRCs) were derived directly from the primary screen, and both potency and efficacy values were used to identify compounds with robust bioactivity profiles. We screened the NIH Chemical Genomics Center (NCGC) Pharmaceutical Collection (NPC) and Mechanism Interrogation Plate (MIPE) small molecule collections of approved and investigational compounds against these cell lines; and measured metabolically active cells after 48 hours of compound treatment as a proxy for cell viability.
Assay Submitter: Nathalia J. Martinez, National Center for Advancing Translational Sciences, National Institutes of Health, Rockville, MD, USA; email: natalia.martinez@nih.gov
[1] Shen, M et al. Quantitative high-throughput phenotypic screening of pediatric cancer cell lines identifies multiple opportunities for drug repurposing. Oncotarget 2017 Dec 19;9(4):4758-4772. PMID 29435139.
The cells were obtained from University of North Carolina (UNC), Pediatric Preclinical Testing Program (PPT), and Coriell Institute (CI).
qHTS cell viability assay:
Cells were assayed in growth media at a density of 500-1,000 cells/well. Five microliters of cells were dispensed into 1,536-well, white, solid-bottom, TC-treated plates (Greiner Bio One) using a multidrop dispenser and incubated at 37 degrees C, 5% CO2, under a humidified atmosphere for 5 hours. Twenty-three nanoliters of compounds and controls (neutral control DMSO or positive control bortezomib at final concentration of 2.3 µM) were subsequently transferred by Kalypsys pintool. For primary screens, the MIPE collection was tested at 11-point dilutions (final concentrations range from 0.78 nM to 46 µM) and the NPC collection at 8-point dilutions (final concentrations range from 0.59 nM to 46 µM). Compounds tested in follow-up screens were assayed at 11-point dilutions. Cells were incubated for 48 hours, followed by addition of 3 µL of CellTiter-Glo (Promega). After a 15 min incubation at room temperature, samples were analyzed for luminescence intensity using a ViewLux High-throughput CCD imager equipped with clear filters.
Potency means the concentration at half of the fitted maximal effect.

Compound | Potency
ClC1=C(Cl)C2(Cl)C(CBr)CC1(Cl)C2(Cl)Cl (stereo unspecified) | inactive
CN(C)C(=S)SSC(=S)N(C)C | 10.4 µM (active)
COc1ccc(C(=O)N2CCCC2=O)cc1 | inactive
C[C@@H]1O[C@@H](O[C@@H]2C=C3CC[C@@H]4[C@H](CC[C@]5(C)[C@@H](c6ccc(=O)oc6)CC[C@]45O)[C@@]3(C)CC2)[C@H](O)[C@H](O)[C@H]1O | 0.185 µM (active)
CCc1ccc(C2CCNCC2)cc1 | inactive
CCCCCCCCCCCC[N+](C)(C)CCOc1ccccc1 | 14.7 µM (active)
CCCCCCCCC(=O)NCc1ccc(O)c(OC)c1 | inactive
COc1ccc2c(C(=O)c3ccc(Cl)cc3)c(C)n(CC(=O)O)c2c1 | inactive
Cc1ccc([N+](=O)[O-])[c]2c1[O][Hg]2 | 1.04 µM (active)
CC[n+]1c(-c2ccccc2)c2cc(N)ccc2c2ccc(N)cc21 | 16.5 µM (active)
CN1[C@@H]2CC[C@H]1CC(OC(=O)c1cc(Cl)cc(Cl)c1)C2 (stereo partly specified) | inactive
